Screens deposited in PubChem by National Center for Advancing Translational Sciences (NCATS).
G9a inh: qHTS Assay for Inhibitors of Histone Lysine Methyltransferase G9a; G9a H3K9 monomethylation, AlphaScreen, 2 h; Potency, µM (top dose mostly 102 µM), for inactives: at the highest dose activity, negative = inhibition, usual class: inhibitors; 350,000 compounds, 8.8% hits; also: % is scaled to controls: 0 for no effect and ±100 for the full control effect; nearly all actives have a fitted effect of over 75% in size
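AlphaScreen read-out: biotin-H3K9 peptide (500 nM) methylation by 20 nM enzyme with 20 uM SAM, 2 h at room temperature after 15 min compound preincubation; anti-monomethyl H3K9 antibody plus donor/acceptor beads, 10 min dark.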
BAZ2B inh: qHTS Assay for Inhibitors of BAZ2B | Bromodomain adjacent to zinc finger domain protein 2B (Homo sapiens), Q9UIF8 | AlphaScreen BAZ2B-H3K14Ac peptide displacement | Potency, µM (series often up to 114 µM), without a hit: at the top dose activity change, negative = inhibition, usual class: inhibitors | 360,000 compounds, 4.4% hits; also: % is scaled to controls: 0 for no effect and ±100 for the full control effect; nearly all actives have a fitted effect of over 60% in size
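BAZ2B 50 nM plus b-H3(5-23)K14Ac 50 nM, PBS pH 7.4/0.01% Tween-20, 30 min RT; compound added (max 110 uM), 30 min RT; streptavidin donor/Ni-chelate acceptor beads 10 ug/mL final, 20 min dark; AlphaScreen read.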
Sfp inh: qHTS Assay for Inhibitors of Bacillus subtilis Sfp phosphopantetheinyl transferase (PPTase); 310,000 compounds, 3.5% hits; 4'-phosphopantetheinyl transferase ffp (Bacillus subtilis), Q9F4F7; Biochemical Sfp PPTase activity, qHTS; Potency, µM, without a hit: largest response in the series, negative = inhibition, most hits filed as inhibitors;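 also: the enzyme is Sfp with the accession as filed and its product quenches rhodamine fluorescence; 0% = enzyme reaction without inhibitor and -100% = no enzyme wells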
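Buffer: 50 mM Hepes-Na pH 7.6, 10 mM MgCl2, 0.01% Nonidet P-40, 0.01% BSA. Enzyme 15 nM, pre-exposed to compound 15 min; substrates then added and fluorescence change tracked over 30 min.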
L3MBTL1 block: qHTS Assay for the Inhibitors of L3MBTL1. Lethal(3)malignant brain tumor-like protein 1 (Homo sapiens), Q9Y468. AlphaScreen L3MBTL1–H3K9me1 peptide binding. Potency, µM (highest dose often 57.1 µM), inactives show top-dose activity, negative = inhibition, hits mostly inhibitors. 230,000 compounds, 0.66% hits. AID 485360, 2010; also: % is scaled to controls: 0 for no effect and ±100 for the full control effect; nearly all actives have a fitted effect of over 60% in size
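Displacement of a biotinylated histone H3(1-15) peptide monomethylated at Lys9 (75 nM) from L3MBTL1 (50 nM) was measured by AlphaScreen after a 30 min room-temperature compound incubation; cefsulodin titration served as intraplate control.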
JMJD2A Tudor: qHTS Assay for Inhibitors of JMJD2A-Tudor Domain; 390,000 compounds, 4.4% hits; Potency, µM (highest dose often 114 µM), without a hit: top-dose activity change, negative = inhibition, most hits filed as inhibitors; Lysine-specific demethylase 4A (Homo sapiens), O75164; AlphaScreen JMJD2A-Tudor / H3K4me3 peptide binding; also: % is scaled to controls: 0 for no effect and ±100 for the full control effect; nearly all actives have a fitted effect of over 50% in size
HP1b chromo inh: HTS for Inhibitors of HP1-beta Chromodomain Interactions with Methylated Histone Tails. AID 540317, 2011. 390,000 compounds, 0.56% hits. Potency, µM (titrated, usually from 114 µM), without a hit: top-dose activity change, negative = inhibition, actives largely listed as inhibitors. AlphaScreen HP1-beta / biotin-H3K9me3 peptide binding. Chromobox protein homolog 1 (Homo sapiens), P83916; also: nearly all actives have a fitted effect of over 70% in size
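Compound inhibition of the preformed complex between 50 nM HP1-beta and 50 nM biotinylated H3K9me3 peptide was read by AlphaScreen. Buffer was PBS pH 7.4 with 0.01% Tween-20. Incubations ran 30 min at room temperature, with 10 ug/mL donor/acceptor beads.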
Starred values were filed as active, the others as inactive; u = inconclusive; x = not tested or not shown; [ ] = dose if it differs, or a comment. A selection: hits, their analogues and other compounds. The true share with any hit is near 12%. Calls follow the shape of the dose curve; as a rule, active = well fitted curve in the direction sought with a large enough effect; inconclusive = small, poorly fitted or top-dose-only effect, or another doubt; inactive = no such curve, though single readings can be large; an effect the other way counts as inactive or inconclusive. Potency is read from the fitted curve at half-maximal effect.

SMILES	G9a inh	BAZ2B inh	Sfp inh	L3MBTL1 block	JMJD2A Tudor	HP1b chromo inh
CCCCc1nc2ccccc2c(=O)n1-c1cccc(OC)c1	-8%[59 µM]	6%	x	x	-8%	-7%
Cc1cccc(-n2c(O)c(C=Nc3ccc(Br)cn3)c(=O)[nH]c2=O)c1	x	1%	-15%	37%	10µM*	11%
Clc1ccccc1CN1CCN(c2cccc3[nH]ccc23)CC1	28µM*	40µM*	11%	-3%	u	u
COc1cc(OC)c(OC)cc1/C=C1\C(=O)NC(=O)N(Cc2ccccc2)C1=O	u	-28%	-14%	x	-7%	17%
O=C1NC(=O)[C@]2(Cc3ccccc3N3CCN(c4ccccc4)CC32)C(=O)N1Cc1ccccc1 (some centres not stated)	5µM*	-33%	-20%	-11%	u	-3%
CCN(CC)C(=O)Cn1cc(S(=O)(=O)CC(=O)NCc2ccc(C)cc2)c2ccccc21	x	x	x	x	-3%	46%
CN1C(=O)C(=Cc2ccc(N3CCCCCC3)cc2)C(=O)N(C)C1=O	x	-15%	u	-12%	-17%	19%
CN1C(=O)N(C)C(=O)C2(Cc3ccccc3N3CCCC32)C1=O (configuration not stated)	11%[12.7 µM]	-6%	-9%	-6%	-20%	27%
CCN(CC)c1ccc(N=Cc2c(O)n(-c3ccccc3C)c(=O)[nH]c2=O)cc1	u	u	u	-16%	u	-7%
CC1CC[C@@]2(NC1)OC1CC3C4CC[C@@H]5CC(O)CC[C@@]5(C)C4CC[C@]3(C)C1C2C (some centres not stated)	-6%[2.33 µM]	x	6%	x	x	x
CC(C)CC1C(C#N)=C(N)Oc2c1c(=O)oc1ccccc21 (configuration not stated)	-70%	-1%	15%	x	45µM*	3%
O=c1[nH]c(=O)n(-c2cccc(F)c2)c(O)c1/C=C1\C=Nc2ccccc21	-12%	7%	-10%	x	-1%	33%
COc1ccc(Cn2c(O)c(/C=N/NC(=O)c3ccccc3O)c(=O)[nH]c2=O)cc1	-2%[59 µM]	50µM*	u	2%	71µM*	27%
COc1ccccc1-n1c(O)c(/C=N/NC(=S)Nc2ccccc2)c(=O)[nH]c1=S	x	u	10µM*	41%	u	40%
COc1ccc(/C=C2/C(=O)NC(=S)N(C3CC3)C2=O)cc1CN1C(=O)c2ccccc2C1=O	3.5µM*	50µM*	25µM*	3%	25µM*	u
CCOc1ccc(N=Cc2c(O)n(Cc3ccccc3)c(=S)[nH]c2=O)cc1	x	-1%	8%	10%	-19%	56%
NC(=O)c1ncn([C@H]2O[C@@H](CO)[C@@H](O)[C@@H]2O)n1	16%[21.5 µM]	x	22%	x	x	x
CC(C)C[C@H](NC(=O)[C@H](Cc1ccccc1)NC(=O)CNC(=O)CNC(=O)[C@@H](N)Cc1ccc(O)cc1)C(=O)N[C@@H](CCCN=C(N)N)C(=O)N[C@@H](CCCCN)C(=O)N[C@@H](Cc1ccc(O)cc1)C(=O)N1CCC[C@H]1C(=O)N[C@@H](CCCCN)C(=O)O	38%[59 µM]	x	19%	x	x	x
Cc1nn2c(=O)cc(N3CCNCC3)nc2s1	x	x	x	x	-2%	x
CC1(C)S[C@@H]2[C@H](N)C(=O)N2C1C(=O)O (some centres not stated)	20%[5.15 µM]	x	14µM*	x	x	x
COc1cc(C)c(CNCCc2c[nH]c3ccccc23)cc1C	u	40µM*	-17%	x	22µM*	u
CCN(CC)c1ccc(/C=C2\C(=O)NC(=O)N(CC3CCCO3)C2=O)cc1 (configuration not stated)	u	u	-29%	-6%	-27%	4%
O=c1cccc2n1CC1CC2CN(CCO)C1 (configuration not stated)	x	x	17%	x	x	x
COc1cc(OC)c(OC)cc1/C=C1/C(=O)NC(=O)N(Cc2ccccc2)C1=O	50µM*	-18%	-14%	1%	-19%	22%
c1cc2c(cc1[C@H]1OC[C@@H]3[C@H]1CO[C@H]3c1ccc3c(c1)OCO3)OCO2	x	x	-14%	x	x	x
SMILES	G9a inh	BAZ2B inh	Sfp inh	L3MBTL1 block	JMJD2A Tudor	HP1b chromo inh
COc1cccc(NC(=O)Cn2cc(C(=O)c3ccccc3)c3ccccc32)c1	-11%[59 µM]	-17%	x	x	-26%	16%
CN1CC[C@@]2(C)c3cc(O)ccc3N(C)C12 (some centres not stated)	9.5µM*	x	x	x	x	x
CCC1(Oc2ccccc2)C(=O)NC(=O)NC1=O	x	x	x	x	-13%	34%
O=CC1=C(N2CCOCC2)/C(=C\c2ccccc2)CC1	40µM*	-10%	-2%	x	-11%	35%
CC[C@H]1CC2CN3CCc4c([nH]c5cc(OC)ccc45)[C@](C(=O)OC)(C2)[C@H]13	x	x	x	x	40µM*	-27%
COC(C)C(O)(C(=O)OC1=CCN2CC[C@H](O)[C@H]12)C(C)C (some centres not stated)	x	x	8%	x	x	x
COc1ccccc1OC(C)C(=O)N1CCC(Cc2ccccc2)CC1 (configuration not stated)	50µM*	-26%	5%	x	-16%	-18%
Cc1cccc(C)c1N1CCN(c2c(C)cccc2C)CC1	40µM*	9%	5%	-3%	3%	71%
CCN(CC)P(c1n(C)cc[n+]1C)N(CC)CC	u	-18%	-7%	12%	22µM*	u
COc1ccc(N2C(=O)CC(N3CCC(n4c(=O)[nH]c5ccccc54)CC3)C2=O)cc1 (configuration not stated)	40µM*	3%	8%	x	-6%	56%
CCOc1ccccc1-n1c(O)c(C=Nc2ccc(N(CC)CC)cc2)c(=O)[nH]c1=O	50µM*	u	-28%	-5%	u	-21%
COc1ccc(C(=O)Nc2ccc(Cl)cc2C(=O)c2ccccc2)c(OC)c1	-9%[59 µM]	-5%	x	x	-7%	23%
CN(C)c1ccc(NC(=O)CN2C(=O)CN=C(c3ccccc3)c3ccccc32)cc1	x	40µM*	-1%	-17%	56µM*	u
O=C1CC(N2CC=C(c3ccc(F)cc3)CC2)C(=O)N1c1ccc(F)cc1 (configuration not stated)	25µM*	-12%	3%	-2%	u	31%
CCOc1cc(/C=C(\C#N)C(=O)NCC2CCCO2)ccc1OCC(N)=O (configuration not stated)	50µM*	-11%	1%	-2%	-24%	-16%
CC(CNC(=O)CCS(=O)(=O)c1ccc2c(c1)oc(=O)n2C)c1ccccc1 (configuration not stated)	26%	-15%	15%	x	-7%	38%
